Among the data in article PMC7819943, “Rice protein-binding microarrays: a tool to detect cis-acting elements near promoter regions in rice” are binding signal values, retold here.

Over roughly 39,000 sequences, “fluorescence intensity (a.u.)” has its median near 4,300; the highest 2% begin near 39,000. What follows is part of a selection rich in the highest values, with near analogues and random picks from the rest.

This assay has as its target T1, OsSMF1 (Oryza sativa, UniProt Q6ZLB0 1-436).
T1 sequence: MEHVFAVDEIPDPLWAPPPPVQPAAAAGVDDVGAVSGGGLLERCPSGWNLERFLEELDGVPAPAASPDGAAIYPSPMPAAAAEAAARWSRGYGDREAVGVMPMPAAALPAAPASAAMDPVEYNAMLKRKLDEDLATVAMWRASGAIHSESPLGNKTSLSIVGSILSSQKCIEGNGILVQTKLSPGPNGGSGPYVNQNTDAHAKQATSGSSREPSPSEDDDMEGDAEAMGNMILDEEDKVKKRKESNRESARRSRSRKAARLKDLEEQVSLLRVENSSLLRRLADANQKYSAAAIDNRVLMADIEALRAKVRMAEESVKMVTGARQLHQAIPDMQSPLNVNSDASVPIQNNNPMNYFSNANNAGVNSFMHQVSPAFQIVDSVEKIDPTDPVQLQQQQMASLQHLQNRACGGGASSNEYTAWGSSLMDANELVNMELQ
The assay can be described thus: protein-binding microarray (RPBM); PBS, 2% BSA, 51.3 ng/ul salmon testes DNA, 50 uM zinc acetate, 200 nM TF, 25 C, 1 h; high values mean tight binding. Particulars: protein: recombinant; tags: N-terminal polyhistidine and DsRed monomer fusion (pET32a); chain copies: 2; label: CyDye5-dUTP incorporated in the synthesized complementary strand; 3' TTTTT single-stranded linker to array surface; dsDNA, one strand shown. In short, it runs like this: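 The binding signal for each feature is its fluorescence intensity in arbitrary units. An Axon 4000B scanner was used to read a custom Agilent array that had been made double-stranded with Cy5-dUTP primer extension, blocked with 2% BSA, incubated at 25 °C for 1 h with 200 nM protein in PBS, 2% BSA, salmon testes DNA and 50 µM zinc acetate, and washed. The protein was an N-terminal polyhistidine–DsRed transcription factor fusion from E. coli BL21-CodonPlus, purified on Ni–NTA.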
In the case of “GTTCCACATTTCAGCATTAATGAATTGGCATACGTGATGACGGAGTCACCTAGTGCAG”, the binding signal is 3360 fluorescence intensity (a.u.).

On to “GAAGAATCGGCCCAACGACCAAGAGGGAGTCAAAATAGACCGGAGTCACCTAGTGCAG”, for which the binding signal is 22600 fluorescence intensity (a.u.).

As for “CAGGGAGCATTGAGATTCACTTTGTCACGATGGTAATATACGGAGTCACCTAGTGCAG”, the binding signal was 22600 fluorescence intensity (a.u.).

On to “AGAGCAGATCCCCTGTCACGCCGACGCCGCCGCCGCCACCCGGAGTCACCTAGTGCAG”, for which the binding signal was 5410 fluorescence intensity (a.u.).

With “CGTGCGGCGGATCGTGGTGGACGCGAGCGGCGGCGGCGACCGGAGTCACCTAGTGCAG”, the binding signal is 3440 fluorescence intensity (a.u.).

“TACTATAGACTAGCAAATGCCAAATGACAAATTGCCAAGTCGGAGTCACCTAGTGCAG”: the binding signal was 15800 fluorescence intensity (a.u.).

“GCCTAATTACATCATGATTTGACAATGTTGTGCTACAGTACGGAGTCACCTAGTGCAG”: the binding signal was 4210 fluorescence intensity (a.u.).

Regarding “CACTCCGGCGTGACGGAGCCCTTCCCCGATGTGATGCCTACGGAGTCACCTAGTGCAG”, the binding signal is 32600 fluorescence intensity (a.u.).

Consider “TGCTTCCCCTGTTCTGATCACCTGCGCACACGGGTGCTCACGGAGTCACCTAGTGCAG”, for which the binding signal is 49200 fluorescence intensity (a.u.).

For “GGTGGGGACCACCAGGACGGACGTGTAGGGCCTCCTGAAGCGGAGTCACCTAGTGCAG”, the binding signal was 4270 fluorescence intensity (a.u.).

Regarding “CTAGTTTACATCTGCAATGTCATGATTTATTTATGGAATACGGAGTCACCTAGTGCAG”, the binding signal is 19500 fluorescence intensity (a.u.).

Regarding “AACCCGGCGTTGGTGAGCTGTTCCATTGTGTCTATAGGCACGGAGTCACCTAGTGCAG”, the binding signal was 3210 fluorescence intensity (a.u.).

In the case of “ATAGGGTGAGAAAGCACCTCGTTTTCCACGCGCACGCTTCCGGAGTCACCTAGTGCAG”, the binding signal is 3330 fluorescence intensity (a.u.).

As to “CTCCTCTCCTCCCTCCTCGACTTCTCCGCTTTCTCCGCCTCGGAGTCACCTAGTGCAG”, the binding signal is 3230 fluorescence intensity (a.u.).

For the sequence “AGCGAGACACTTTGAGATTTAGTATGAGTCATGTAAATTACGGAGTCACCTAGTGCAG”, the binding signal is 7830 fluorescence intensity (a.u.).

Consider “AGAAGAAGAGGAAGCTGTGGGTCAGGTGGGTTTCCGCCCACGGAGTCACCTAGTGCAG”, for which the binding signal is 41300 fluorescence intensity (a.u.).

As for “AAGTCCTCCCACAAGTCAACCAACCAAAACCACGTCCAAACGGAGTCACCTAGTGCAG”, the binding signal was 3420 fluorescence intensity (a.u.).

Take “AATTACATAATTTTAATACGAAGATGAATGATCAAATATACGGAGTCACCTAGTGCAG”: the binding signal was 56600 fluorescence intensity (a.u.).

Turning to “GCATGTTTTGAGTTTGAAAGTTTTAAATTTTGAGTTGAAACGGAGTCACCTAGTGCAG”, the binding signal is 50200 fluorescence intensity (a.u.).

Regarding “TGAAAATCGCATACTAATTAGCTATTAGTCATGAGCTCTTCGGAGTCACCTAGTGCAG”, the binding signal is 3590 fluorescence intensity (a.u.).

“TGTTTGTATAATTTTGAGTTATCAACAGTCGCGATGGAGACGGAGTCACCTAGTGCAG”: the binding signal is 24900 fluorescence intensity (a.u.).

Turning to “GAAGATAGTACTAACTATATTTTGTAACGGAGAGATTGTTCGGAGTCACCTAGTGCAG”, the binding signal was 4130 fluorescence intensity (a.u.).

For “TCCTCCATCGCCGCCTTCACCGAGTCACCGCCCGTCATCCCGGAGTCACCTAGTGCAG”, the binding signal is 3380 fluorescence intensity (a.u.).

On to “GGATGCATGCATGCTGATGATGTCAGGCTGATACGTGCGTCGGAGTCACCTAGTGCAG”, for which the binding signal was 7340 fluorescence intensity (a.u.).

As for “GAGAAAGGGTGTTGACGTGGCATCCTGACATGTGGGGTCCCGGAGTCACCTAGTGCAG”, the binding signal is 15100 fluorescence intensity (a.u.).

Consider “TAGTTGTGACACGTAGAAGTTGAATTTTAACTTTTATGTTCGGAGTCACCTAGTGCAG”, for which the binding signal is 4370 fluorescence intensity (a.u.).

Consider “TTTACCATTGCGGGTGCTCTAATAGGTGGCATGCCATGCGCGGAGTCACCTAGTGCAG”, for which the binding signal was 4740 fluorescence intensity (a.u.).

Regarding “AGTAATTAAAATTTAAGAGGCAAAATTACGTGTGAATTTGCGGAGTCACCTAGTGCAG”, the binding signal is 4130 fluorescence intensity (a.u.).

With “ATTTGATAAATGGGATGCCACGTGTACACCACGTCAACAGCGGAGTCACCTAGTGCAG”, the binding signal was 31000 fluorescence intensity (a.u.).

For “AGCGGCGTCGTCTCGGCGGTGGCCGGTGCCACGGCGGCGGCGGAGTCACCTAGTGCAG”, the binding signal was 6200 fluorescence intensity (a.u.).

Consider “CCATGGCGGGGTGTATTGTTGTTGTATTTGGGGTTCTGGTCGGAGTCACCTAGTGCAG”, for which the binding signal was 3630 fluorescence intensity (a.u.).

In the case of “AACGTGAACTAAACACATGTCGAAATGCAATCAAAATACCCGGAGTCACCTAGTGCAG”, the binding signal was 42000 fluorescence intensity (a.u.).

With “TACTTTAAGTACATGTATTAGTCAGCTGATATATACCTCACGGAGTCACCTAGTGCAG”, the binding signal is 4310 fluorescence intensity (a.u.).

Turning to “GGTCGACCCACCGTCTGCCACGTCAGCTTGCTGCCCACCACGGAGTCACCTAGTGCAG”, the binding signal was 48400 fluorescence intensity (a.u.).

For “TTGGACAAATCATTTGGCAAAATTTCAAAGTTTTGAATCTCGGAGTCACCTAGTGCAG”, the binding signal is 28600 fluorescence intensity (a.u.).

For “TTAGCCATTGCTACTTGCTTGCAGCGCGCGTGTCGGCTAGCGGAGTCACCTAGTGCAG”, the binding signal was 25300 fluorescence intensity (a.u.).

As for “TGTGGACAATGCTAGAAAGTCTTACATTGTCAAACGGATGCGGAGTCACCTAGTGCAG”, the binding signal was 39500 fluorescence intensity (a.u.).

For the sequence “TACAGTATGTTGTGGAAGGCCTTTGAATTATATTGCATTACGGAGTCACCTAGTGCAG”, the binding signal was 49000 fluorescence intensity (a.u.).

Take “ACAAACCGAGGAGGAGGAGGAGGGCCCACCAGCCACCACGCGGAGTCACCTAGTGCAG”: the binding signal was 3310 fluorescence intensity (a.u.).

As for “AATTGATTTCTCTATAGACAAATAGGGAATGCCAGATTGACGGAGTCACCTAGTGCAG”, the binding signal was 20100 fluorescence intensity (a.u.).

Turning to “ATCCTGTCACGGTCAGCCACGTCGCGGAGGGCAGTGCGACCGGAGTCACCTAGTGCAG”, the binding signal was 4580 fluorescence intensity (a.u.).

For “CATGTTTGTGAAGTGACGTATTACATATTGATCTATTTGACGGAGTCACCTAGTGCAG”, the binding signal is 8700 fluorescence intensity (a.u.).

For “TAAGATGGAGGAGGCGAGGAGAGTTGCGTAGGATGGAGTGCGGAGTCACCTAGTGCAG”, the binding signal is 3880 fluorescence intensity (a.u.).
